PostGolgi ctrl – inhibits growth of the yeast control strain | efflux-deficient yeast background strain, growth absorbance A615, 16 h | 98,000 compounds, 5% hits | AID 738 | inhibition, % at 10 µM
Cav32 inh – inhibitors of human Cav3.2 T-type calcium channel; 100,000 compounds, 4% hits; AID 449739; B-score at 10 µM; Cav3.2-expressing cells, Fluo-4 calcium fluorescence FDSS; hits give low values;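 active means single-dose well whose peak fluorescence ratio is a statistical outlier from its plate by either plate-standardised score or position-corrected B-score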
PLAP act – human PLAP activation. 96,000 compounds, 1.2% hits. P05187. purified PLAP enzyme, luminescent substrate read-out; hits give high values. activation fold at 20 µM; in the data active means activation fold above about 2
hDAT+cocaine – human DAT dopamine uptake with cocaine, either direction; B-score at 10 µM; LLC-PK1 hDAT cells, [14C]-dopamine uptake with cocaine IC80; actives deviate in either direction; 110,000 compounds, 1.3% hits;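 active means Z score or B-score, a plate-position-corrected score, falls beyond the plate's 99.7% confidence bounds, in either direction; inactive means both scores lie inside the 99.7% bounds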;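 further: scored against the spread of the other compound wells on the same plate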
D1 mod – allosteric modulators of human D1 dopamine receptor | P21728 | HEK293 D1, CRE-luciferase, dopamine EC30 potentiation; actives deviate in either direction | B-score at 10 µM | 58,000 compounds, 5.9% hits;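 active means luminescence count or its row- and column-corrected plate score outside the 99.7% band of the plate's sample wells, on either side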
PostGolgi yeast – growth inhibition of a yeast mutant, post-Golgi transport screen; post-Golgi transport phenotypic cell assay; inhibition, % at 10 µM; 98,000 compounds, 0.9% hits; AID 739;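 further: yeast cells grown in 1536-well plates; yeast grown about 18 h at 30C before absorbance read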
Numbers without * were called inactive; . = no result shown. Sampled rows, rich in hits. Any-hit rate of the full collection: about 12%. Unless noted, no stated cut-off is given here; in the data, active means inhibition above about 30%; inactive means the rest.

SMILES	PostGolgi ctrl	Cav32 inh	PLAP act	hDAT+cocaine	D1 mod	PostGolgi yeast
Cc1ccc(C(=O)c2cc3ccccc3o2)cc1	3	-1.7	0.9	0.02	.	0
CNC(=O)c1[nH]cnc1C(=O)N[C@@H](C)C(=O)OCc1ccccc1	.	0.0025	.	2.4*	.	.
CN1OC(COC(=O)c2ccc(Cl)cc2Cl)CC1c1ccccc1 (stereo not drawn)	16	-2	1.1	-0.65	.	13
Cc1ccc(C(=O)Nc2nc3ccccc3s2)s1	7	.	0.8	.	-5.8*	4
c1ccc(-c2nnc(N3CCOCC3)nc2-c2ccccc2)cc1	54*	-0.28	0.9	0.16	3	0
CC1(C)NC(=O)N(CCCSc2ccc(Cl)cc2)C1=O	12	0.49	1	1.2	-0.45	13
CCCCCCCCSc1nnc(CSc2nc3nc(C)cc(C)n3n2)o1	15	-1.2	1	0.017	.	4
O=P(O)(CN1CCCCC1)C1CCCCC1O (stereo not drawn)	.	.	.	.	-0.27	.
Cc1nc(SCC(O)CCl)c([N+](=O)[O-])[nH]1 (stereo not drawn)	.	-0.49	.	-0.51	.	.
CCN1CCN(C(c2cccs2)C(C)NC(=O)c2cccnc2)CC1 (stereo not drawn)	8	0.31	1	-0.24	-4.4*	-10
Cc1ccc(-n2c(=O)[nH]c3cc(C(=O)NC4CCN(Cc5ccccc5)CC4)ccc3c2=O)cc1	4	0.05	1.2	-1.3	.	13
Cc1cc(C)c(C#N)c(SCC(=O)N2CCCCC2)n1	13	1.5	1.1	-0.34	1.3	-8
Cc1cc2c(=O)n(Cc3ccco3)c(SCC(=O)c3ccc(Cl)s3)nc2s1	25	-4.7*	1.2	0.41	-0.021	2
Cc1ccc(Oc2ccc(S(=O)(=O)N3CCOCC3)cc2C(N)=O)c(-n2nc3ccccc3n2)c1	8	.	0.9	-0.0051	0.86	2
COc1ccc(C)cc1S(=O)(=O)N(CC(=O)N1CCCC1)c1ccccc1	4	1.3	1	-0.097	-0.53	-10
CC(C)CCNC(=O)C(c1cccnc1)N(Cc1ccccc1)C(=O)Cn1nnc2ccccc21 (stereo not drawn)	.	0.28	.	0.56	.	.
CC(O)C1CCC2C3CC[C@H]4CC(O)CCC4(C)C3CC3(OCCO3)C12C (stereo partly drawn)	33*	1	1.4	0.13	.	11
COc1ccc(NC(=O)CSc2nc(-c3ccncc3)nn2CC(=O)N2CCCC2)cc1	0	-0.28	1.5	-0.24	.	-4
O=C1CC(c2ccc(F)cc2)CC(O)=C1C=NCCN1CCN(C(=O)Nc2ccccc2)CC1 (stereo not drawn)	4	-4.2*	1.4	-0.3	-1.1	-3
O=C(CC1c2ccccc2Oc2ccccc21)N1CCN(c2ccccn2)CC1	22	-1.9	1	0.14	1.2	6
O=C(NCCc1c[nH]c2ccccc12)C(=O)NCC1OCCN1S(=O)(=O)c1ccc(Cl)cc1 (stereo not drawn)	.	-7.1*	.	0.41	.	.
Cc1cc(C(=O)Cn2nnc3ccccc3c2=O)c(C)n1-c1ccccc1F	12	-7*	0.9	-0.34	.	-1
O=C(CCc1ccccc1)NNC(=S)NC(=O)c1ccccc1	32*	-3.8	1.2	0.32	.	21
Cc1c(C(=O)NCCc2ccc3c(c2)OCCO3)oc2ccccc12	22	-7*	1.3	0.59	.	3
O=C(c1ccc(-c2ccccc2Cl)s1)N1CCOCC1	.	-0.12	.	0.38	.	.
SMILES	PostGolgi ctrl	Cav32 inh	PLAP act	hDAT+cocaine	D1 mod	PostGolgi yeast
CCN(CC)c1ncn(Cc2c(Cl)cccc2Cl)c2ncnc1-2	34*	-3.2	0.9	-0.012	.	-36
COc1ccc(N(C(=O)c2cnccn2)C(C(=O)NC2CCCCC2)c2ccc(Cl)cc2)cc1 (stereo not drawn)	.	-0.2	.	-1.2	.	.
O=C(COC(=O)C12CC3CC(CC(C3)C1)C2)Nc1ccc(OC(F)F)cc1	18	-6.2*	0.5	0.16	.	-6
O=C(COc1ccc2ccccc2c1)Nc1ccc(S(=O)(=O)N2CCCCCC2)cc1	.	-0.9	.	0.066	.	.
CC1=CC(C)(C)N2C(=O)C3(C(C#N)=C(N)Oc4cc(O)ccc43)c3cccc1c32 (stereo not drawn)	3	-6.2*	1.5	1.2	-0.0061	0
Cc1cc(C)nc(SCc2nnc(SCc3ccccc3Cl)o2)n1	17	-6.2*	1.5	.	-0.91	9
CCOC(=O)C1=C(C)NC(=O)NC1c1cc(Br)c(O)c(OC)c1 (stereo not drawn)	16	0.66	0.9	1.1	0.13	0
Cc1cc(Nc2nc3c(c(=O)n(C)c(=O)n3C)n2C)n(-c2ccccc2)n1	.	.	.	.	-0.26	.
Cc1cc(C(F)F)n2ncc(C(=O)NCCc3ccc(Cl)cc3)c2n1	49*	-1.2	1.2	-0.27	.	3
Cc1ccc(NC(=O)C2(NC(=O)c3cccc(N4C(=O)CSC4c4ccccc4)c3)CCCCC2)cc1 (stereo not drawn)	3	-6.9*	1	0.63	.	-9
C=CCOC(=O)C1=C(C)NC(SCC)=C(C#N)C1c1ccc(Cl)cc1 (stereo not drawn)	55*	-7.5*	1.1	1.7	.	6
O=C(Nc1ccc(CN2CCOCC2)cc1)c1ccc(-c2ccc(Br)cc2)o1	60*	1.4	1.5	1.7	-1.4	0
CCC(C)c1ccc(NC(=O)CSc2nncn2N)cc1 (stereo not drawn)	9	0.35	1.1	-1	.	4
CC1CCN(c2ccc3c(c2)S(=O)(=O)c2ccccc2C3=O)CC1	.	-2.2	.	-0.063	.	.
O=C(CNC(=O)c1cccs1)NCCN1CCN(c2ccccc2F)CC1	17	.	1.2	-0.7	-3.6*	1
Cc1cc2oc(=O)cc(CN3CCC(C)CC3)c2cc1Cl	4	-9.9*	0.8	-0.078	1.1	15
CCOC(=O)c1ccc(NC(=O)c2cccc(S(=O)(=O)N3CCOCC3)c2)cc1	5	-0.37	1.5	0.71	0.053	-3
COc1ccc(N2CCN(c3oc(COc4ccc(Cl)cc4)nc3C#N)CC2)cc1	6	-6.1*	0.9	-0.3	-1.4	-2
COc1ccc(C2=CC(c3c(C)nn(-c4ccccc4)c3Cl)n3nnnc3N2)cc1OC (stereo not drawn)	8	-0.24	1.5	0.43	2	-9
O=C(CSc1n[nH]c(-c2ccccc2)n1)c1ccc(O)c(O)c1	0	0.23	0.3	0.49	.	19
S=c1[nH]nc(COc2ccccc2)n1/N=C/C(Cl)=C/c1ccccc1	9	-2.8	0.9	1.2	.	3
COc1ccc(-c2cc(C(F)(F)F)n3nc(C(=O)N4CCCC4)cc3n2)cc1	-3	-1.3	0.9	-0.0062	0.6	-3
COc1ccc(S(=O)(=O)N(CC(=O)NCC2CCCO2)c2ccc(F)cc2)cc1OC (stereo not drawn)	9	1.2	1.1	-0.21	.	-4
COc1ccc2nc(NCc3ccccc3)[nH]c2c1	-6	0.32	1.5	0.3	-4.1*	2
O=C(CSc1nnc2n(C3CCCC3)c(=O)c3ccccc3n12)N1CCCCCC1	5	-0.66	1.6	2.2	0.83	-3
COc1ccc(-c2c(C)nn(-c3ccccc3)c2N)cc1	38*	0.46	0.8	0.74	.	1
O=c1c(Cc2ccc(Cl)cc2)c(O)ccn1Cc1cccc(Cl)c1	24	0.077	0.9	0.29	.	0
CC(C)CC(c1nnnn1Cc1ccco1)N1CCN(c2cccc(Cl)c2)CC1 (stereo not drawn)	40*	-2.5	1.1	-0.54	-1	-8
O=C(CN1CCN(c2ccccn2)CC1)Nc1ccc(Oc2ccccc2)cc1	2	-2.8	1.1	-1.8	1.1	58*
O=C(COc1ccc(Cl)cc1Cl)NNC(=S)Nc1ccc(F)cc1	38*	-0.41	1.1	-0.68	.	4

From PubChem BioAssay
